Sampled rows, rich in hits. Any-hit rate of the full collection: about 4.6%.
SKKanGAS inh: inhibitors of SKKanGAS S. pyogenes growth in kanamycin (SK-promoter or general growth effect); inhibition, % at 7.5 µM; 300,000 tested, 1.3% active; AID 1662; BacTiter-Glo, 6 h;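 active = mean replicate score, as percent of positive control median, at least 50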;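 note: strain carries kanamycin resistance gene driven by streptokinase promoter and grows in 40 µg/ml kanamycin; loss of luminescence reflects streptokinase promoter inhibition or plain growth inhibition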
TIM10 inh: growth inhibitors of TIM10 yeast strain; S. cerevisiae TIM10 strain growth, BacTiter-Glo luminescence, 24 h; 330,000 tested, 1.4% active; AID 463195; inhibition, % at 10 µM;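 active = inhibition of 40% or more at the single tested concentration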;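 note: wild-type TIM10 isogenic control strain grown at permissive 25 °C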
tim10-1 inh: growth inhibitors of tim10-1 mutant yeast; S. cerevisiae tim10-1 ts strain growth, BacTiter-Glo, 24 h; inhibition, % at 20 µM; 330,000 tested, 2.2% active; AID 463190;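 active = inhibition of at least 40%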;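 note: mutant grown at 25 °C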
tim23-1 inh: growth inhibitors of tim23-1 mutant yeast; S. cerevisiae tim23-1 growth, BacTiter-Glo luminescence, 24 h; inhibition, % at 20 µM; 330,000 tested, 1.3% active; AID 463212;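 active = growth inhibition of the mutant yeast at or above 50%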;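 note: temperature-sensitive mutant grown at 25 °C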
NLRP3 yeast inh: NALP3 inhibition in yeast; Yeast reconstituted NLRP3/ASC/caspase-1, beta-gal luminescence, 24 h; inhibition, % at 10 µM; 330,000 tested, 0.39% active; AID 2825;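 active = inhibition of 50% or more; inactive = inhibition below 50%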
tim10-1 confirm: confirmation of tim10-1 mutant yeast growth inhibitors; S. cerevisiae tim10-1 ts strain growth, BacTiter-Glo, 24 h; inhibition, % at 20 µM; shares compounds with tim10-1 inh; 7,400 tested, 56% active; AID 463213;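 active = inhibition of yeast growth at or above a set limit in either of two repeat tests at 20 µM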;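 note: tim10-1 mutant grown at permissive 25 °C to find synthetic lethal compounds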
Of the large screens only hits and unclear results are named; the others gave an inactive call (follow-up assays come after a bar, where shown).

Cc1ccc(NC2(c3nnnn3-c3c(C)cccc3C)CCCCC2)cc1	none
COc1ccc(S(=O)(=O)NCC(c2ccc(C)cc2)N2CCN(C)CC2)cc1 (configuration not stated)	none
CCCCC(C(=O)NC1CCCC1)N(C(=O)c1snc(C(N)=O)c1N)c1ccc(F)cc1 (configuration not stated)	none
Cc1nn(-c2ccccc2)c(C)c1Cc1ccc(O)cc1	none
CCn1c(/C=C\c2ccccc2C)nc2ccccc2c1=O	none
CCCCCCCCOC(=O)c1ccc(N)cc1	tim10-1 inh 45.3 | tim10-1 confirm inactive
CN(CCc1ccccn1)C1CC(=O)N(c2ccc(Cl)cc2)C1=O (configuration not stated)	tim10-1 inh 41 | tim10-1 confirm 34
CCCCCCCCS(=O)c1sc2nc3c(cc2c1N)CCCC3 (configuration not stated)	tim10-1 inh 42 | tim10-1 confirm 50
CSc1nsc(/C=C/Nc2ccc(F)cc2F)c1C#N	tim10-1 inh 46 (no result: SKKanGAS inh) | tim10-1 confirm 41
CC(C)OCCCN(C)C1CCN(S(=O)(=O)c2ccc(-c3cc(C(F)(F)F)no3)s2)CC1	none
CC(C)OC(=O)CSc1nnc(-c2cnccn2)n1Cc1ccco1	none
O=C(CCNC(=O)c1ccccc1Cl)NCCc1ccc(C(F)(F)F)cc1	none
CC(C)CN(CC(C)C)C(=S)Nc1ccc(Cl)cc1	tim10-1 inh 55 | tim10-1 confirm 47
CC(NC(=O)c1ccc(Cl)cc1)C1CC2CCC1C2 (configuration not stated)	none
CCOc1ccc(NC(=O)CN2CCN(S(=O)(=O)c3ccc(Cl)cc3)CC2)cc1	tim10-1 inh 41 | tim10-1 confirm inactive
O=C1/C(=C\c2ccc(O)cc2)SC(=S)N1/N=C/c1ccc(O)cc1	tim10-1 inh 41 | tim10-1 confirm 39
COc1cc(OC)c(C(=O)O/N=C(\N)c2cccc(C)c2)cc1OC	tim10-1 inh 48 | tim10-1 confirm 41
Cc1csc(NC(=O)c2nc(-c3ccccc3)n(-c3ccccc3)n2)n1	tim10-1 inh 51 | tim10-1 confirm 41
Clc1cccc(CN2CCc3c([nH]c4ccccc34)C2)c1	tim10-1 inh 45 | tim10-1 confirm 44
CCCCCN(C(=O)CCC(=O)OCC(=O)N(CC)C1CCCCC1)c1c(N)n(CCCC)c(=O)[nH]c1=O	none
CN(C)NC(=S)NC(=O)C12CC3CC(CC(C3)C1)C2	none
CCOc1ccc2nc(N/C(N)=N/C(=S)Nc3ccc(C)c(C)c3)nc(C)c2c1	none
CCCCNC(=S)N=Nc1c(O)[nH]c2ccccc12	tim10-1 inh 47 | tim10-1 confirm 41
CCCNC(=O)c1cc(Cl)c(NC(=O)C2=CSCCO2)cc1OC	none
COc1ccc(/C=N/NC(=O)Cc2ccc(Cl)cc2)cc1OC	none
CCOC(=O)C1CCCN(CC(=O)N(C)c2c(N)n(Cc3ccccc3)c(=O)[nH]c2=O)C1 (configuration not stated)	none (no result: SKKanGAS inh)
O=C(NCCc1c[nH]c2ccccc12)C(=O)NCC(c1ccco1)N1CCN(c2ccccc2F)CC1 (configuration not stated)	none
O=C(Nc1ccc(F)cc1)Nc1nnc(Cc2ccccc2F)s1	none
CCCc1nnc2c(N(C)S(=O)(=O)c3ccc(C)cc3)nc3ccccc3n12	tim10-1 inh 40.1 | tim10-1 confirm inactive
COc1ccc(-c2csc(NC(=O)c3ccccc3F)n2)cc1	none
CCSc1c([N+](=O)[O-])c(=O)n(-c2ccccc2)c2ccccc12	tim10-1 inh 47 | tim10-1 confirm 46
OC(CNCCc1ccc(C(F)(F)F)cc1)COc1ccc2ccccc2c1 (configuration not stated)	tim10-1 inh 48 | tim10-1 confirm inactive
C=CCN1C=C/C(=C\C=C(C#N)C#N)c2ccccc21	none
Cc1ccc(OCCOc2cccc(Br)c2)c([N+](=O)[O-])n1	tim10-1 inh 54 | tim10-1 confirm 40
Cc1cccnc1NC(=O)c1ccc([N+](=O)[O-])o1	none
Cc1c(C(=O)N2CCc3ccccc3C2)sc2nc(-c3ccccc3)cn12	tim10-1 inh 51.4 | tim10-1 confirm 34.8

Assay outcomes (PubChem BioAssay)
